{
  "source": "paper PMC8384837",
  "about": "“Expanding the binding specificity for RNA recognition by a PUF domain”",
  "assay_in_all_cases": "yeast three-hybrid, YBZ-1, SC-Leu-His + 0.5 mM 3-AT, 4 days",
  "settings_in_all_cases": "tags: N-Gal4 AD-HA kept; label: inside an RPR1-promoter hybrid RNA with tandem MS2 sites; ssRNA",
  "key": {"PUM1 PUF domain R1-RST": {"biological_target": "PUM1 PUF domain R1-RST (Homo sapiens, UniProt Q14671 828-1176, S863R;R864S;Q867T)", "summary_of_the_method": "(§1)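 The interaction score is the logarithmic change in variant frequency from input to selection. It uses log2, with a pseudocount of 1 for absent variants, and frequencies came from PCR-amplified, Illumina-sequenced repeat regions. The libraries were Pumilio-1 PUF domains randomized at the three base-contacting residues per repeat, co-expressed with matching RNA elements in strain YBZ-1 (LexA–MS2 coat fusion, HIS3 reporter). Plating lasted four days on SC-Leu (input) or SC-Leu-His + 0.5 mM 3-AT (selection).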"}, "PUM1 PUF domain R5-QTI": {"biological_target": "PUM1 PUF domain R5-QTI (Homo sapiens, UniProt Q14671 828-1176, C1007Q;R1008T;Q1011I)", "summary_of_the_method": "as §1"}, "PUM1 PUF domain R8-KHL": {"biological_target": "PUM1 PUF domain R8-KHL (Homo sapiens, UniProt Q14671 828-1176, N1122K;Y1123H;Q1126L)", "summary_of_the_method": "as §1"}, "PUM1 PUF domain R3-MWY": {"biological_target": "PUM1 PUF domain R3-MWY (Homo sapiens, UniProt Q14671 828-1176, C935M;R936W;Q939Y)", "summary_of_the_method": "as §1"}, "PUM1 PUF domain R3-GPW": {"biological_target": "PUM1 PUF domain R3-GPW (Homo sapiens, UniProt Q14671 828-1176, C935G;R936P;Q939W)", "summary_of_the_method": "as §1"}, "PUM1 PUF domain R6-RYT": {"biological_target": "T1, PUM1 PUF domain R6-RYT (Homo sapiens, UniProt Q14671 828-1176, N1043R;Q1047T)", "T1 sequence": "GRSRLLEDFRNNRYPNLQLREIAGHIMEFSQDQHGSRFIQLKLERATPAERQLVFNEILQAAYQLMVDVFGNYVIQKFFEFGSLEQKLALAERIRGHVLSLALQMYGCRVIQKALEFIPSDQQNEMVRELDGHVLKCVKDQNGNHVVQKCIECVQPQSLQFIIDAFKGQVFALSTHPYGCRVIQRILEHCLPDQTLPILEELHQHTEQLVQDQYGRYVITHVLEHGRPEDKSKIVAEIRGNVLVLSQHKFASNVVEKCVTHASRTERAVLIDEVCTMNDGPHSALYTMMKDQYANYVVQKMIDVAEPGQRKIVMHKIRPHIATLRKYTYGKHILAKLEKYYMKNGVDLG", "summary_of_the_method": "as §1"}, "PUM1 PUF domain R4-RRY": {"biological_target": "PUM1 PUF domain R4-RRY (Homo sapiens, UniProt Q14671 828-1176, N971R;H972R;Q975Y)", "summary_of_the_method": "as §1"}, "PUM1 PUF domain R3-EFV": {"biological_target": "PUM1 PUF domain R3-EFV (Homo sapiens, UniProt Q14671 828-1176, C935E;R936F;Q939V)", "summary_of_the_method": "as §1"}, "PUM1 PUF domain R5-LYV": {"biological_target": "PUM1 PUF domain R5-LYV (Homo sapiens, UniProt Q14671 828-1176, C1007L;R1008Y;Q1011V)", "summary_of_the_method": "as §1"}, "PUM1 PUF domain R3-WCA": {"biological_target": "PUM1 PUF domain R3-WCA (Homo sapiens, UniProt Q14671 828-1176, C935W;R936C;Q939A)", "summary_of_the_method": "as §1"}},
  "data": [
    {"sequence": "GGCUAGAACUAGUGGAUCCCCCGGCGCCCGGCGGCUCGAGCCCGGGUAAGUGUAAAUGGUCUGCAUGCCGCCGGGCGCCAUGCCUGCAGGUCGACUCUAGAAAACAUG", "values": [
      {"measurement": "binding signal", "setting": "PUM1 PUF domain R1-RST", "value": "2.92 log2 enrichment (interaction score)"}
    ]},
    {"sequence": "GGCUAGAACUAGUGGAUCCCCCGGCGCCCGGCGGCUCGAGCCCGGGUAAGUGUGAAUAGUCUGCAUGCCGCCGGGCGCCAUGCCUGCAGGUCGACUCUAGAAAACAUG", "values": [
      {"measurement": "binding signal", "setting": "PUM1 PUF domain R5-QTI", "value": "3.11 log2 enrichment (interaction score)"}
    ]},
    {"sequence": "GGCUAGAACUAGUGGAUCCCCCGGCGCCCGGCGGCUCGAGCCCGGGUAAGCGUAAAUAGUCUGCAUGCCGCCGGGCGCCAUGCCUGCAGGUCGACUCUAGAAAACAUG", "values": [
      {"measurement": "binding signal", "setting": "PUM1 PUF domain R8-KHL", "value": "5.8 log2 enrichment (interaction score)"}
    ]},
    {"sequence": "GGCUAGAACUAGUGGAUCCCCCGGCGCCCGGCGGCUCGAGCCCGGGUAAGUGUAAUUAGUCUGCAUGCCGCCGGGCGCCAUGCCUGCAGGUCGACUCUAGAAAACAUG", "values": [
      {"measurement": "binding signal", "setting": "PUM1 PUF domain R3-MWY", "value": "3.31 log2 enrichment (interaction score)"}
    ]},
    {"sequence": "GGCUAGAACUAGUGGAUCCCCCGGCGCCCGGCGGCUCGAGCCCGGGUAAGUGUAAAUCGUCUGCAUGCCGCCGGGCGCCAUGCCUGCAGGUCGACUCUAGAAAACAUG", "values": [
      {"measurement": "binding signal", "setting": "PUM1 PUF domain R1-RST", "value": "5.18 log2 enrichment (interaction score)"}
    ]},
    {"sequence": "GGCUAGAACUAGUGGAUCCCCCGGCGCCCGGCGGCUCGAGCCCGGGUAAGUGUAAAUAGUCUGCAUGCCGCCGGGCGCCAUGCCUGCAGGUCGACUCUAGAAAACAUG", "values": [
      {"measurement": "binding signal", "setting": "PUM1 PUF domain R3-GPW", "value": "4.04 log2 enrichment (interaction score)"},
      {"measurement": "binding signal", "setting": "PUM1 PUF domain R6-RYT", "value": "2.71 log2 enrichment (interaction score)"},
      {"measurement": "binding signal", "setting": "PUM1 PUF domain R4-RRY", "value": "2.87 log2 enrichment (interaction score)"},
      {"measurement": "binding signal", "setting": "PUM1 PUF domain R3-EFV", "value": "3.71 log2 enrichment (interaction score)"},
      {"measurement": "binding signal", "setting": "PUM1 PUF domain R5-LYV", "value": "3.28 log2 enrichment (interaction score)"},
      {"measurement": "binding signal", "setting": "PUM1 PUF domain R8-KHL", "value": "4.75 log2 enrichment (interaction score)"}
    ]},
    {"sequence": "GGCUAGAACUAGUGGAUCCCCCGGCGCCCGGCGGCUCGAGCCCGGGUAAGUGUAAGUAGUCUGCAUGCCGCCGGGCGCCAUGCCUGCAGGUCGACUCUAGAAAACAUG", "values": [
      {"measurement": "binding signal", "setting": "PUM1 PUF domain R3-WCA", "value": "3.27 log2 enrichment (interaction score)"}
    ]},
    {"sequence": "GGCUAGAACUAGUGGAUCCCCCGGCGCCCGGCGGCUCGAGCCCGGGUAAGUGUAAAUUGUCUGCAUGCCGCCGGGCGCCAUGCCUGCAGGUCGACUCUAGAAAACAUG", "values": [
      {"measurement": "binding signal", "setting": "PUM1 PUF domain R1-RST", "value": "3.88 log2 enrichment (interaction score)"}
    ]}
  ]
}
